Measurements as given in PubChem BioAssay (Tox21).
The source made the active and inactive calls. Entries that show only a call come without a potency. Unless noted, the call rests on the fitted dose curve; in most records, active means well fitted curve in the direction sought with a large enough effect in the repeat runs; inconclusive means weak or mixed curves; inactive means no such curve, though single readings can be large; an effect the other way counts as inactive or inconclusive.

Columns and labels:
[1] = qHTS assay for small molecule agonists of the p53 signaling pathway (AID 651631; calls by dose curve; further: nearly all actives have a fitted effect of over 15% in size)
Method in brief: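 Quantitative high-throughput format: 4,000 p53RE-bla HCT-116 cells/well, 5 h pre-incubation, 16 h compound exposure at 37 °C, 2 h room-temperature substrate step, fluorescence intensity measured.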

[2] = qHTS assay for small molecules that induce genotoxicity in human embryonic kidney cells expressing luciferase-tagged ATAD5 (AID 651632); further: nearly all actives have a fitted effect of over 15% in size
Method in brief: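 Genotoxicity read-out via ATAD5-luciferase: HEK293T cells, 16 hr compound incubation at 37C, Amplite detection.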

[3] = qHTS assay for small molecule disruptors of the mitochondrial membrane potential - cell viability (AID 720634; calls by dose curve;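 further: human HepG2 liver cancer cells; series mostly up to about 83 µM; nearly all actives have a fitted effect of over 20% in size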)
Method in brief: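 Human hepatoma HepG2 cells were treated for 1 hr with test chemicals, then given m-MPI dye and CellTiter-Glo. Cell viability reflects luminescence proportional to cellular ATP.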

[4] = qHTS assay for small molecule disruptors of the mitochondrial membrane potential (AID 720635); further: potency means the concentration at half of the fitted maximal effect
Method in brief: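 Mitochondrial membrane potential tracked with Mito-MPS dye, red aggregates (ex 540/em 590 nm) against green monomers (ex 490/em 535 nm). Compound treatment 1 hr at 37C, dye 30 min in HepG2.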

[5] = qHTS assay to test for compound auto fluorescence at 535 nm (green) in HepG2 cells (AID 720675)
[6] = qHTS assay to test for compound auto fluorescence at 535 nm (green) in HEK293 cells (AID 720680)
[7] = target: Glucocorticoid receptor (Homo sapiens) (UniProt P04150); assay: qHTS assay to identify small molecule agonists of the glucocorticoid receptor (GR) signaling pathway (AID 720691; active means well fitted activation curve with a large enough effect in the signal ratio in the repeat runs, not every such curve was filed as active; inconclusive means weak or mixed curves, or effect the other way; inactive means no such curve, though single readings can be large or run the other way; the % refers to the signal ratio)
Chain of Glucocorticoid receptor (Homo sapiens) (P04150 whole entry, looked up): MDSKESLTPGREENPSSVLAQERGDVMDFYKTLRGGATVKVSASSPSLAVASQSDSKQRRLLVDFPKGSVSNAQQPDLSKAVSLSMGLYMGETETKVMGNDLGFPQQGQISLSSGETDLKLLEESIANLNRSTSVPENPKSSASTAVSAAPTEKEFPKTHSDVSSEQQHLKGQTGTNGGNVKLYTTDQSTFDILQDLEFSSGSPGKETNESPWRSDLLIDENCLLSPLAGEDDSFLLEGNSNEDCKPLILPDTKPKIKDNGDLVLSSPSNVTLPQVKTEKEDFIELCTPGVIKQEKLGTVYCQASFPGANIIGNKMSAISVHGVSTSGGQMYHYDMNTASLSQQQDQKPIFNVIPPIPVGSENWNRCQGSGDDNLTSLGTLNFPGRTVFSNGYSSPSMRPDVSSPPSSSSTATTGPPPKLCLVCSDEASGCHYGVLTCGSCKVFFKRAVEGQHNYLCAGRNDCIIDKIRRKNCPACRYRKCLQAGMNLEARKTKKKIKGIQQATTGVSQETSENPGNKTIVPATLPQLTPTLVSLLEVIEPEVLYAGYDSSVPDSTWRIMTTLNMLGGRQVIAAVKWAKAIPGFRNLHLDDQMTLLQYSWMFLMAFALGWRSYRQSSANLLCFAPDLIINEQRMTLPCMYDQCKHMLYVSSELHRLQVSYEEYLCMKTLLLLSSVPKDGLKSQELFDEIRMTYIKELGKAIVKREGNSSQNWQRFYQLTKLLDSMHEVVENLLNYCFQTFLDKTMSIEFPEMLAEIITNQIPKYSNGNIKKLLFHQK
Method in brief: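 Beta-lactamase reporter activity, read as fluorescence intensity, was measured in GR-bla HeLa cells exposed to compounds for 18 h at 37 C and then loaded with LiveBLAzer B/G FRET substrate for 2 h at room temperature.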

[8] = qHTS assay for identifying genotoxic compounds that show differential cytotoxicity against isogenic chicken DT40 cell lines with known DNA damage response pathways - Rev3 mutant cell line (AID 743014); further: nearly all actives have a fitted effect of over 55% in size; further: potency means the concentration at half of the fitted maximal effect
[9] = qHTS assay for identifying genotoxic compounds that show differential cytotoxicity against isogenic chicken DT40 cell lines with known DNA damage response pathways - Rad54/Ku70 mutant cell line (AID 743015); further: nearly all actives have a fitted effect of over 60% in size; further: potency means the concentration at half of the fitted maximal effect
[10] = qHTS assay to identify small molecule antagonists of the thyroid receptor (TR) signaling pathway - cell viability counter screen (AID 743064); further: nearly all actives have a fitted effect of over 50% in size; further: potency means the concentration at half of the fitted maximal effect
Method in brief: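 Compounds were tested on GH3.TRE-Luc cells in the presence of T3 at 1 nM final. Following 23.5 h at 37 °C, cell viability was quantified by CellTiter-Fluor.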

[11] = qHTS assay to identify small molecule antagonists of the thyroid receptor (TR) signaling pathway (AID 743065); further: nearly all actives have a fitted effect of over 55% in size; further: potency means the concentration at half of the fitted maximal effect
Method in brief: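 Antagonism measured as loss of luciferase signal in GH3 cells stably carrying a TRE-luciferase reporter, co-treated with compound and T3 (1 nM final) for 23.5 h at 37 C. Viability was read in the same well by CellTiter-Fluor.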

[12] = system: thyroid hormone receptor (rat, GH3 cells); assay: qHTS assay to identify small molecule agonists of the thyroid receptor (TR) signaling pathway (AID 743066; calls by dose curve)
[13] = target: Estrogen receptor (Homo sapiens) (UniProt P03372); assay: qHTS assay to identify small molecule antagonists of the estrogen receptor alpha (ER-alpha) signaling pathway (AID 743069; active means well fitted curve in the direction sought with a large enough effect in the signal ratio in the repeat runs, not every such curve was filed as active; inconclusive means weak or mixed curves, or effect the other way; inactive means no such curve, though single readings can be large or run the other way; the % refers to the signal ratio)
Chain of Estrogen receptor (Homo sapiens) (P03372 whole entry, looked up): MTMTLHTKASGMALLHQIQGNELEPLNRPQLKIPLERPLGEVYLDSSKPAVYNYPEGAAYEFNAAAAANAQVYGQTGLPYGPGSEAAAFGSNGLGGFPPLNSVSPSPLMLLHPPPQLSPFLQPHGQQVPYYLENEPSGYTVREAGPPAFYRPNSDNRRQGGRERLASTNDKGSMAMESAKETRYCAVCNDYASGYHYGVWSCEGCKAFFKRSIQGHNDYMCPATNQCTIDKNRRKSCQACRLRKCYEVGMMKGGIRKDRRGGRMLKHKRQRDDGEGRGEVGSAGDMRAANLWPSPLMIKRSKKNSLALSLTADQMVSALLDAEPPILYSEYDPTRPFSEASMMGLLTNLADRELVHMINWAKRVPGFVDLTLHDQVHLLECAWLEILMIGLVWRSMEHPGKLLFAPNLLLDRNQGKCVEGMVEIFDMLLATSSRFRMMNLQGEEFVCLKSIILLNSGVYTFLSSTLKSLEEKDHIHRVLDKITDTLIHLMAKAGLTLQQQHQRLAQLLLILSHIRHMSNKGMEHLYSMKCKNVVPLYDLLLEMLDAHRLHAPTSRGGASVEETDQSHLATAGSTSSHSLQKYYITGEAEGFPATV
Method in brief: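 ER-alpha-UAS-bla GripTite HEK293 line; 2% charcoal-stripped FBS overnight; plated, 4 hr 37C/5% CO2; cpd in DMSO + 17beta-estradiol, 18 hr 37C; LiveBLAzer B/G FRET substrate 2 hr RT; fluorescence intensity.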

[14] = target: Estrogen receptor (Homo sapiens) (UniProt P03372); assay: qHTS assay to identify small molecule agonists of the estrogen receptor alpha (ER-alpha) signaling pathway (AID 743075; calls by dose curve;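 further: HEK293 GripTite cells with ER-alpha and UAS-driven beta-lactamase reporter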; further: potency means the concentration at half of the fitted maximal effect)
[15] = target: Estrogen receptor (Homo sapiens) (UniProt P03372); assay: qHTS assay to identify small molecule agonists of the estrogen receptor alpha (ER-alpha) signaling pathway using the BG1 cell line (AID 743079); further: nearly all actives have a fitted effect of over 20% in size; further: potency means the concentration at half of the fitted maximal effect
[16] = qHTS assay to identify small molecule antagonists of the estrogen receptor alpha (ER-alpha) signaling pathway using the BG1 cell line (AID 743080; calls by dose curve;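 further: BG1 cells stimulated with 17beta-estradiol alongside compound; series mostly up to about 70 µM; nearly all actives have a fitted effect of over 25% in size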)
Method in brief: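 Luciferase inhibition measured with ONE-Glo after 30 min at RT in BG1Luc4E2 cells given test compounds and 17beta-estradiol for 21.5 h at 37 C; CellTiter-Fluor viability read in the same wells beforehand.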

[17] = qHTS assay to identify small molecule antagonists of the estrogen receptor alpha (ER-alpha) signaling pathway using the BG1 cell line - cell viability counter screen (AID 743081);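 further: compound given together with 17beta-estradiol as the ER stimulus; series mostly up to about 70 µM; nearly all actives have a fitted effect of over 45% in size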
[18] = target: Aryl hydrocarbon receptor (Homo sapiens) (UniProt P35869); assay: qHTS assay to identify small molecule that activate the aryl hydrocarbon receptor (AhR) signaling pathway (AID 743085); further: nearly all actives have a fitted effect of over 15% in size; further: potency means the concentration at half of the fitted maximal effect;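 on activation: HG2L7.5c1 human HepG2 liver cells with stably integrated DRE-driven firefly reporter; series mostly up to about 70 µM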
Chain of Aryl hydrocarbon receptor (Homo sapiens) (P35869 whole entry, looked up): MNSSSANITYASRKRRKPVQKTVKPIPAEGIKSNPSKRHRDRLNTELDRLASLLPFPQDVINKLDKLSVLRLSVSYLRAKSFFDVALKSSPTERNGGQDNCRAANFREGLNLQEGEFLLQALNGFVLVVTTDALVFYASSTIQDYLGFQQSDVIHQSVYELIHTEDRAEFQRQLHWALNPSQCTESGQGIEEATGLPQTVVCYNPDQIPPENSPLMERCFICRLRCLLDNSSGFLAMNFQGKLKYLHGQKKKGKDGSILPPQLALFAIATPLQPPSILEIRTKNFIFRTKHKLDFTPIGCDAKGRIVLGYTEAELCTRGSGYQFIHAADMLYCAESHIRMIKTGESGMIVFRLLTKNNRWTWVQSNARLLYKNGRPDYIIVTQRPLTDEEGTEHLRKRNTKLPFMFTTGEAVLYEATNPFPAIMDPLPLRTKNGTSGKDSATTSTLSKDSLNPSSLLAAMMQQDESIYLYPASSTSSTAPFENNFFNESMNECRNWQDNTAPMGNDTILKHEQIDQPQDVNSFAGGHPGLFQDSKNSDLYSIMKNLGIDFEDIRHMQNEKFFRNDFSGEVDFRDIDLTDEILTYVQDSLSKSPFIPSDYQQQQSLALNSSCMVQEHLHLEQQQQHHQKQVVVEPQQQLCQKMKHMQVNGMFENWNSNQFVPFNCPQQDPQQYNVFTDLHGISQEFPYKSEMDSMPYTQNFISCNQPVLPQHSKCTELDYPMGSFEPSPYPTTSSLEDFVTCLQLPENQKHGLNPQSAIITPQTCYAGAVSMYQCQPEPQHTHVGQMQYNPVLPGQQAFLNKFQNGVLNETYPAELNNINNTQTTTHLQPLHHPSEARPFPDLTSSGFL
Method in brief: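 24 h compound exposure, 37C, HepG2-derived HG2L7.5c1 cells with DRE-responsive luciferase. Readouts: fluorescence viability, then luminescence at room temperature after 30 min.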

[19] = target: Peroxisome proliferator-activated receptor gamma (Homo sapiens) (UniProt P37231); assay: qHTS assay to identify small molecule agonists of the peroxisome proliferator-activated receptor gamma (PPARg) signaling pathway (AID 743094; active means well fitted activation curve with a large enough effect in the signal ratio in the repeat runs, not every such curve was filed as active; inconclusive means weak or mixed curves, or effect the other way; inactive means no such curve, though single readings can be large or run the other way; the % refers to the signal ratio)
Chain of Peroxisome proliferator-activated receptor gamma (Homo sapiens) (P37231 whole entry, looked up): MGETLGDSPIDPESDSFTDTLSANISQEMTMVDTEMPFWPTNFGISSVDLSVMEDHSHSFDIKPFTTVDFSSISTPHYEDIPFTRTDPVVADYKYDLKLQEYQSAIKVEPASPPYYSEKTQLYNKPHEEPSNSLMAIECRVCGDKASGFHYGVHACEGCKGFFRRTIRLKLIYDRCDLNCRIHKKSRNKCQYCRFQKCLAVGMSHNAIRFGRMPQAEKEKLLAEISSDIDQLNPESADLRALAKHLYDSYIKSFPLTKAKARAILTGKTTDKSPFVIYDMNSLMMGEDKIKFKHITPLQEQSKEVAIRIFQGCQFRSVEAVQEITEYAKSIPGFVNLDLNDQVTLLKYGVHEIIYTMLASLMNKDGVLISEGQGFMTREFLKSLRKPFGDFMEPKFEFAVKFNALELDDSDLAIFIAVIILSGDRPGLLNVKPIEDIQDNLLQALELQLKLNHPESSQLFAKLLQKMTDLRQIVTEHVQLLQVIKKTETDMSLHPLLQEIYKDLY
Method in brief: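 Stably transfected HEK293H cells (GeneBLAzer PPARg UAS-bla) were incubated with test substances for 17 h at 37C after a 5 h pre-incubation; beta-lactamase activity was then detected by FRET substrate fluorescence.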

[20] = qHTS assay for identifying genotoxic compounds that show differential cytotoxicity against isogenic chicken DT40 cell lines with known DNA damage response pathways - wild type cell line (AID 743012); further: nearly all actives have a fitted effect of over 60% in size; further: potency means the concentration at half of the fitted maximal effect
Method in brief: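 Quantitative HTS on parental DT40 cells: 40 h compound treatment at 37 C/5% CO2, with viability then determined by CellTiter-Glo luminescence. Values serve as the DNA repair-proficient reference for differential cytotoxicity.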

| SMILES | Potency [1] | Potency [2] | Potency [3] | Potency [4] | Potency [5] | Potency [6] | Potency [7] | Potency [8] | Potency [9] | Potency [10] | Potency [11] | Potency [12] | Potency [13] | Potency [14] | Potency [15] | Potency [16] | Potency [17] | Potency [18] | Potency [19] | Potency [20] |
| --- | --- | --- | --- | --- | --- | --- | --- | --- | --- | --- | --- | --- | --- | --- | --- | --- | --- | --- | --- | --- |
| O=C1Nc2ccc(Cl)cc2C(c2ccccc2Cl)=NC1O (stereo not given) | inactive | inactive | inactive | inactive | inactive | inactive | inactive | inactive | inactive | inactive | inactive | inactive | inactive | inactive | inactive | inactive | inactive | inactive | inactive | – |
| Cc1ccccc1-n1c(CF)nc2ccc(N)cc2c1=O | inactive | – | inactive | inactive | – | inactive | – | inactive | – | inactive | inactive | inactive | – | – | – | – | inactive | – | inactive | – |
| CNC(C)C(O)c1ccc(O)cc1 (stereo not given) | – | inactive | inactive | inactive | – | inactive | – | – | inactive | inactive | inactive | inactive | inactive | inactive | inactive | inactive | inactive | inactive | inactive | – |
| CCCCNCC(O)c1ccc(O)cc1 (stereo not given) | inactive | inactive | inactive | inactive | inactive | inactive | – | inactive | inactive | inactive | inactive | inactive | – | – | – | – | inactive | – | – | inactive |
| Cc1cccc(C(C)c2cnc[nH]2)c1C (stereo not given) | – | – | inactive | inactive | inactive | inactive | inactive | – | – | inactive | inactive | inactive | – | – | – | – | inactive | 11.9 µM (active) | – | – |
| CN1C(=O)CC(=O)N(c2ccccc2)c2cc(Cl)ccc21 | inactive | – | inactive | inactive | inactive | inactive | inactive | inactive | inactive | inactive | inactive | inactive | inactive | inactive | inactive | inactive | inactive | inactive | – | inactive |
| C[C@@H](Cc1ccccc1)N(C)C | inactive | – | inactive | inactive | inactive | inactive | – | inactive | inactive | inactive | inactive | inactive | – | – | – | – | inactive | inactive | – | inactive |
| CC(N)Cc1ccc(O)cc1 (stereo not given) | inactive | – | – | – | – | – | inactive | inactive | inactive | inactive | inactive | inactive | inactive | inactive | inactive | inactive | inactive | inactive | inactive | – |
| CNC1(c2ccccc2Cl)CCCCC1=O (stereo not given) | – | inactive | inactive | – | inactive | – | – | inactive | inactive | inactive | inactive | inactive | inactive | inactive | inactive | inactive | inactive | – | – | – |
| c1ccc2c(c1)Sc1ccccc1N2C[C@@H]1CN2CCC1CC2 | inactive | inactive | inactive | inactive | inactive | inactive | – | inactive | inactive | – | – | – | – | – | – | – | inactive | inactive | inactive | – |
| C[C@]12C=CC(=O)C=C1CC[C@@H]1[C@@H]2CC[C@]2(C)OC(=O)CC[C@@H]12 | inactive | inactive | inactive | – | – | inactive | – | inactive | inactive | – | inactive | inactive | – | 21.3 µM [inconclusive] (active) | 5.31 µM (active) | inactive | inactive | inactive | inactive | inactive |
| C[C@@H]([C@H](O)c1ccccc1)N(C)C | – | inactive | inactive | – | inactive | inactive | – | – | – | inactive | inactive | inactive | inactive | inactive | inactive | inactive | inactive | inactive | inactive | inactive |
| CC(C)C[C@H](CN)CC(=O)O | – | inactive | inactive | inactive | – | inactive | – | inactive | – | inactive | – | – | inactive | inactive | 13.3 µM (active) | inactive | inactive | inactive | – | inactive |
| COC(=O)[C@@H]1[C@H]2CC[C@@H](C[C@H]1OC(=O)c1ccccc1)N2C | inactive | inactive | inactive | – | inactive | inactive | – | inactive | inactive | inactive | inactive | inactive | inactive | inactive | inactive | inactive | inactive | – | inactive | – |
| CCCCCc1cc(O)c2c(c1)OC(C)(C)[C@@H]1CCC(C)=C[C@@H]21 | – | inactive | – | 3.76 µM (active) | inactive | inactive | – | 13.3 µM (active) | – | 13.3 µM (active) | 16.8 µM (active) | – | – | inactive | – | inactive | inactive | 9.44 µM (active) | – | – |
| c1ccc(C2(N3CCCC3)CCCCC2)cc1 | – | inactive | inactive | – | inactive | inactive | inactive | 8.41 µM (active) | 7.5 µM (active) | 16.8 µM (active) | 13.3 µM (active) | – | – | inactive | inactive | inactive | inactive | – | – | 5.31 µM (active) |
